This is a sample that favours compounds with a hit; in the whole collection about 18% have one here.
TDP1 block = qHTS Assay for Inhibitors of Tyrosyl-DNA Phosphodiesterase (TDP1); recombinant TDP1, AlphaScreen DNA substrate cleavage; Tyrosyl-DNA phosphodiesterase 1 (Homo sapiens), Q9NUW8; 350,000 compounds, 0.28% hits; Potency, µM (titrated, usually from 130 µM), for the others: at the top dose activity change, negative = inhibition, usual class: inhibitors; AID 485290, 2010; further: nearly all actives have a fitted effect of over 40% in size
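Recombinant E. coli-expressed Tdp1 (1 nM) preincubated with compound 15 min at RT, then 5'-biotin/3'-phosphotyrosine-FITC DNA substrate (15 nM) added for 5 min. AlphaScreen beads (10 ug/ml) added, 10 min RT; tyrosine-FITC cleavage read as signal loss.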
PLK1 PBD block = qHTS for Inhibitors of PLK1-PDB (polo-like kinase 1 - polo-box domain): Primary Screen; Plk1 PBD binding of FITC phosphopeptide, fluorescence polarization; Potency, µM, without a hit: max response, negative = inhibition, most hits filed as inhibitors; 360,000 compounds, 2.8% hits; further: series mostly up to about 57 µM; nearly all actives have a fitted effect of over 65% in size
TDP1 cell CPT = qHTS for Inhibitors of human tyrosyl-DNA phosphodiesterase 1 (TDP1): qHTS in cells in presence of CPT; chicken DT40 Tdp1-/-;hTDP1 cells + 20 nM CPT, ATP luminescence, 48 h; Potency, µM (series often up to 46.2 µM), without a hit: top-dose activity change, negative = growth inhibition, most hits filed as inhibitors; 420,000 compounds, 12% hits; AID 686979, 2013; further: nearly all actives have a fitted effect of over 55% in size
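Chicken DT40 Tdp1-/- cells complemented with human TDP1, 400 cells/well, exposed to compounds plus 20 nM camptothecin for at least 48 h at 37 C; viability read as ATP content by CellTiter-Glo luminescence.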
VDR inh = Inhibitors of the vitamin D receptor (VDR): qHTS | Vitamin D3 receptor (Homo sapiens), P11473 | VDR-SRC2-3 peptide fluorescence polarization, 2 h | Potency, µM, inactives show max response, negative = inhibition, hits mostly inhibitors | 400,000 compounds, 0.93% hits
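After 23 nl compound addition and a short centrifugation, plates sat for 2 hours at ambient temperature; polarization of fluorescence then indicated loss of VDR binding to peptide SRC2-3.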
GCN5L2 inh = qHTS Assay for Inhibitors of GCN5L2 | AID 504327, 2011 | Histone acetyltransferase KAT2A (Homo sapiens), Q92830 | GCN5L2 HAT assay, ThioGlo1 CoA-SH fluorescence | 390,000 compounds, 0.21% hits | Potency, µM (highest dose often 58.9 µM), for inactives: at the highest dose activity change, negative = inhibition, hits mostly inhibitors
Target sequence (Q92830 whole entry, looked up): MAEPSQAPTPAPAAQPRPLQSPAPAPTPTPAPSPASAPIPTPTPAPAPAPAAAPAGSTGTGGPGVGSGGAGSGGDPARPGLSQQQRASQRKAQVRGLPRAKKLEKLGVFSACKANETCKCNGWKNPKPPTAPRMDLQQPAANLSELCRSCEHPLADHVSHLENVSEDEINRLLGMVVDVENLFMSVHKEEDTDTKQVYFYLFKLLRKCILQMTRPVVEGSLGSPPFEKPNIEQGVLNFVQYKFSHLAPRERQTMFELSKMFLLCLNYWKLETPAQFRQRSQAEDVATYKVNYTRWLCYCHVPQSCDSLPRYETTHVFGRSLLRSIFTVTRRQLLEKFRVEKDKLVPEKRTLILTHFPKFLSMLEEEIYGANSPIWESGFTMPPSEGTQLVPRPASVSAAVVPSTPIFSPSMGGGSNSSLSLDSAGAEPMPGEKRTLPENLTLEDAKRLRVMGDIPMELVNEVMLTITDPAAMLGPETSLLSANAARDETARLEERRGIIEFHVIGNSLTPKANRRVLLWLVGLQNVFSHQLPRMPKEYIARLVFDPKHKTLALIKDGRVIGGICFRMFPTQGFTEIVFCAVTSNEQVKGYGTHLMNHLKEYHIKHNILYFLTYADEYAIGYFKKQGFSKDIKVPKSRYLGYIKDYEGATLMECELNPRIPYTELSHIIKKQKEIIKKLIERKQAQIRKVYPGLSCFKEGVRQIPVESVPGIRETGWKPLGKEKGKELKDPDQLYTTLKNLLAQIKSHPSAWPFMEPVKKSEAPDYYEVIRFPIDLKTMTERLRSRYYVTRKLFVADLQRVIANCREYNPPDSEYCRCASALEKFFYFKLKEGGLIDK
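Compounds, pin-transferred from DMSO stocks, meet 20nM GCN5L2 for 15 min before the reaction begins with H3(1-25) peptide (75uM) and acetyl-CoA (70uM). Thiol-reactive ThioGlo1 reports CoA release over 20 min at room temperature.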
DT40 TDP1 no CPT = qHTS for Inhibitors of human tyrosyl-DNA phosphodiesterase 1 (TDP1): qHTS in cells in absence of CPT; DT40 Tdp1-/- hTDP1 cells, no CPT, ATP luminescence, 48 h; 420,000 compounds, 15% hits; Potency, µM (highest dose often 46.2 µM), for the others: at the top dose activity change, negative = growth inhibition, hits mostly inhibitors; further: nearly all actives have a fitted effect of over 55% in size
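Camptothecin absent (DMSO only). Human TDP1-complemented DT40 knockout cells, 400 cells/well, 37 °C for minimum 48 hr; ATP measured via CellTiter-Glo, 30 min dark incubation, luminescence.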
Numbers without * were called inactive; ? = inconclusive; / = not tested or not shown; [ ] = dose if it differs, or a comment. The call rests on the fitted dose curve; in most records, active means well fitted curve in the direction sought with a large enough effect; inconclusive means small, poorly fitted or top-dose-only effect, or another doubt; inactive means no such curve, though single readings can be large; an effect the other way counts as inactive or inconclusive. On the % scale 0 is the no-effect control and ±100 the full control effect; potency means the concentration at half of the fitted maximal effect.

SMILES	TDP1 block	PLK1 PBD block	TDP1 cell CPT	VDR inh	GCN5L2 inh	DT40 TDP1 no CPT
COc1ccccc1NC(=O)c1sc2nc3c(cc2c1N)CCCCCC3	/	/	?	-1%	-6%	13µM*
CC(C)N(Cc1ccccc1)S(=O)(=O)N(C)C	2%	-3%	-2%	-4%	0%	-19%
Cc1cccc(-n2c(CCc3ccccc3)nnc2SCC(=O)c2ccccc2)c1	8%	2%	9.2µM*	?	-9%	9.2µM*
CCC/C=C(\CCC)C(NC(=O)Oc1ccc(F)cc1)c1ccc(C(=O)OC)cc1 (stereo unspecified)	5%	/	/	/	/	/
CCC(CC)C(=O)Nc1nnc(S(=O)(=O)N(C)c2cc(C)cc(C)c2)s1	0%	/	-24%	-10%	-4%	?
O=C(NCC(=O)N1CCN(c2ccccc2)CC1)c1ccc(Cl)cc1	/	-4%	6%	1%	1%	-9%
Cc1ccc(-c2nnc(N3CCN(c4ccccn4)CC3)c3ccccc23)cc1	3%	-2%	?	-1%	-7%	?
OC(CN(Cc1ccccc1)Cc1ccccc1)c1ccccc1 (stereo unspecified)	/	-8%	16µM*	8%	/	18µM*
N#C/C(=C\c1cccc(Oc2ccccc2)c1)C(=O)N1CCOCC1	0%	?	?	45µM*	-4%	?
N#Cc1nc(-c2cccc3ccccc23)oc1NCC#CCOC(=O)c1cccs1	/	/	/	/	-10%	/
COc1cc(-c2cc3nc(NCCc4ccc(S(N)(=O)=O)cc4)ccn3n2)cc(OC)c1OC	/	-2%	23µM*	/	/	21µM*
O=C1NC(c2cccc([N+](=O)[O-])c2)Oc2ccccc21 (stereo unspecified)	5%	-11%	-4%	19%	-3%	-17%
O=[N+]([O-])c1ccc(NCCNS(=O)(=O)c2ccccc2)c(C(F)(F)F)c1	6%	-3%	26µM*	3%	-9%	18µM*
Cc1cccc(OCC(=O)Nc2ccccc2N2CCCC2)c1C	/	-1%	?	11%	-7%	?
CCS(=O)(=O)c1ccc(-c2cccc(NC(=O)c3ccco3)c2)nn1	0%	-3%	-1%	4%	-2%	?
Cc1ccc(CCNC(=O)C23CN(Cc4ccccc4)CC2C(c2ccc([N+](=O)[O-])cc2)=NO3)cc1 (stereo unspecified)	12%	-15%	21µM*	-20%	-10%	?
Cc1cc(N2CCOCC2)nc2ccc(NC(=O)CCC(=O)N3CCC(C)CC3)cc12	1%	-2%	1%	0%	-3%	?
COc1ccc(NC(=O)N(C)C[C@H]2Oc3c(NC(=O)Nc4ccc(C(F)(F)F)cc4)cccc3C(=O)N([C@H](C)CO)C[C@@H]2C)cc1	2%	-6%	16µM*	-3%	-16%	13µM*
CC1(C)CCC/C(=C\c2ccccc2)C1=O	-14%	-2%	-20%	-3%	0%	-3%
C/C(=N\Nc1ccc(Cl)c(C(=O)O)c1)c1cccc([N+](=O)[O-])c1	0%	-11%	-3%	5%	-3%	-10%
c1ccc(-c2nc3nonc3nc2-c2ccccc2)cc1	8%	-1%	21µM*	-5%	-8%	13µM*
On1c(-c2ccc(Cl)cc2)nc2ccccc21	6%	?	-28%	-2%	-7%	?
CN(C)CCCNc1c2c(nc3cc(-c4cccc(F)c4)nn13)CCC2	5%	3%	19%	-1%	2%	9%
CC(C)(C)c1ccc(OCC(=O)NC(Cc2c[nH]c3ccccc23)C(=O)O)cc1 (stereo unspecified)	/	/	7%	-13%	12%	-2%
Cc1ccc(CNC(=O)C2CCCN(c3nn4c(=O)cc(C)nc4s3)C2)cc1 (stereo unspecified)	0%	-2%	10%	1%	-8%	?
SMILES	TDP1 block	PLK1 PBD block	TDP1 cell CPT	VDR inh	GCN5L2 inh	DT40 TDP1 no CPT
O=[N+]([O-])c1ccc(N2CCN(S(=O)(=O)c3ccccc3)CC2)c2cccnc12	8%	-15%	?	?	-1%	?
O=C(Nc1ccc(Cl)cc1)N1CCCN(Cc2ccccc2F)C1	4%	-5%	25µM*	-4%	-10%	?
COc1ccc(/C(O)=C2/C(=O)C(=O)N(CCN3CCOCC3)C2c2ccccn2)cc1 (stereo unspecified)	-5%	?	-8%	-20%	-8%	-5%
Cc1ccccc1Cn1nnc2sc3c(c2c1=O)CCCC3	0%	/	?	-3%	-6%	?
CC(OC(=O)C1=Cc2ccccc2OC1)C(=O)NC(C)(C)C (stereo unspecified)	5%	5%	-28%	3%	-17%	?
CN(C)c1ccc(CC(=O)N2CCCCC2c2cc(C(=O)Nc3ccccc3)no2)cc1 (stereo unspecified)	/	1%	21µM*	/	/	26µM*
COc1ccc(NS(=O)(=O)c2ccc(Cl)c(NC(=O)c3cccnc3Cl)c2)cc1	7%	-12%	?	1%	-5%	16µM*
Cc1noc(C)c1C(=O)OCC(=O)/C=C1/N(C)c2ccccc2C1(C)C	/	0%	?	-12%	/	12µM*
Cc1c(C(=O)Nc2cccc(C(F)(F)F)c2)sc2nc[nH]c(=O)c12	1%	/	16µM*	2%	-10%	21µM*
CC(C)c1ccc(NC(=O)C[n+]2ccn(C3=C([O-])c4ccccc4C3=O)c2)cc1	50µM*	-16%	-1%	8%	-3%	-26%
COc1cccc(C2C3=C(CCCC3=O)Nc3[nH]n(-c4ccccc4)c(=O)c32)c1 (stereo unspecified)	-2%	-8%	-15%	-9%	-2%	?
CC(=O)Oc1cc2c(cc1Cl)C(c1cccs1)CC1(CC(C)(C)NC(=S)N1)O2 (stereo unspecified)	6%	-6%	8.2µM*	?	5%	16µM*

Bioassay records deposited in PubChem by National Center for Advancing Translational Sciences (NCATS).
